Source: PubChem BioAssay
The list is not random: actives were taken first. Their share in the collection is about 0.41%.
GAA glycogen: GAA glycogen-cleavage inhibition or activation. P10253. recombinant GAA, glycogen substrate, Amplex Red glucose oxidase fluorescence. Potency, µM (titrated, usually from 76.4 µM), for inactives: top-dose activity change, negative = inhibition, usual class: inhibitors. 300,000 compounds, 0.38% hits. AID 2100;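 also: potency is read from the fitted curve at half-maximal effect; 0% = full enzyme reaction and -100% = no-enzyme basal signal; the screen sought inhibitors and activators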
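Recombinant human alpha-glucosidase (4 nM final) hydrolysed bovine liver glycogen (30 ug) for 40 min at 37 C in pH 5.0 citrate/phosphate with 0.01% Tween-20. Released glucose detected by glucose oxidase/Amplex Red, Ex 573/Em 610 nm. Compounds up to 77 uM; AC50 from Hill fits.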
aGlu spleen mod: inhibitors or activators of human alpha-glucosidase in spleen homogenate. P10253. human spleen homogenate, 4-MU-alpha-glucoside fluorescence. Potency, µM (doses to about 79.9 µM), inactives show at the top dose activity change, negative = inhibition, usual class: inhibitors. 240,000 compounds, 0.006% hits;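 also: potency is read from the fitted curve at half-maximal effect; 0% = enzyme with vehicle and -100% = no enzyme basal signal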
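Compounds were titrated against alpha-glucosidase in spleen homogenate at pH 5.0, with 1 mM 4-methylumbelliferyl substrate for 40 min at 37 C. Reactions were quenched with pH 10 NaOH/glycine and fluorescence measured.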
GLA inh pH 4.5: alpha-galactosidase A (human) inhibition, pH 4.5; purified enzyme, 4-MU-alpha-Gal fluorescence, pH 4.5; activity change, negative = inhibition, % at 105 µM; 230,000 tested, under 10 active;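 also: 0% = full activity with enzyme and -100% = basal without enzyme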
N370S GC: inhibits or activates N370S mutant glucocerebrosidase; P04062; N370S GC spleen homogenate, 4MU-glucoside fluorescence; Potency, µM (doses to about 59.4 µM), for inactives: top-dose activity change, negative = inhibition, usual class: inhibitors; 330,000 compounds, 0.092% hits;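 also: potency is read from the fitted curve at half-maximal effect; 0% = full enzyme activity and -100% = no enzyme basal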
GAA inh: alpha-glucosidase (human) inhibition; P10253; purified human GAA, 4-MU-alpha-glucoside fluorescence; Potency, µM (doses to about 76.9 µM), for the others: at the highest dose activity change, negative = inhibition, hits mostly inhibitors; 200,000 compounds, 0.005% hits; AID 1466;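 also: potency is read from the fitted curve at half-maximal effect; plate controls were uninhibited enzyme wells for no effect and no-enzyme background for full effect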
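Compounds are titrated up to 77 uM against 4 nM human enzyme. Substrate 4-methylumbelliferyl-alpha-D-pyranoside (400 uM) reacts 20 min at room temperature in pH 5.0 buffer; liberated 4-methylumbelliferone is read at 440 nm.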
aGal spleen mod: alpha-galactosidase A (human) modulation | human spleen homogenate, 4MU-alpha-Gal fluorescence, 40 min | P06280 | 240,000 compounds, 0.008% hits | Potency, µM (titrated, usually from 80 µM), inactives show at the top dose activity change, negative = inhibition, usual class: inhibitors | AID 2107;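 also: potency is read from the fitted curve at half-maximal effect; 0% = enzyme with vehicle and -100% = no enzyme basal signal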
Target sequence (P06280 32-429 limits assumed): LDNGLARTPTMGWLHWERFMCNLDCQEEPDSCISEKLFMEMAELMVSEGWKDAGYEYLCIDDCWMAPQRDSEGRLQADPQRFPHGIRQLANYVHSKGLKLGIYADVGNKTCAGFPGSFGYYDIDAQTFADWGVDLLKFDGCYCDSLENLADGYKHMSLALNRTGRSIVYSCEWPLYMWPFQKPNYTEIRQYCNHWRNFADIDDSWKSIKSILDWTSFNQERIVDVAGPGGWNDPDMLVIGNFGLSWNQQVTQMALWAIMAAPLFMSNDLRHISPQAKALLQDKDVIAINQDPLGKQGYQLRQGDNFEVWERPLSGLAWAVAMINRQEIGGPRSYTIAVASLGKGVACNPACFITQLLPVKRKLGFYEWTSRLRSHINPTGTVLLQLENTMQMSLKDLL
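Fluorogenic readout (Ex 365/Em 440 nm) of 4-methylumbelliferone released from 1 mM 4-MU-alpha-galactoside by spleen homogenate, 40 min at 37C, pH 5.0. Data normalized to no-enzyme and enzyme controls; Hill-equation AC50 from compound titrations.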
* = called active by the depositor; [ ] = another dose, or the depositor's remark. Calls follow the shape of the dose curve; as a rule, active = well fitted curve in the direction sought with a large enough effect; inconclusive = small, poorly fitted or top-dose-only effect, or another doubt; inactive = no such curve, though single readings can be large; an effect the other way counts as inactive or inconclusive.

Results for COc1ccc(Nc2nc(-c3ccccc3)nc3ccccc23)cc1S(=O)(=O)N1CCOCC1 ?
GAA glycogen: -11%; aGlu spleen mod: -1%; GLA inh pH 4.5: -11; N370S GC: 14µM*; aGal spleen mod: 7%

How did CCOc1cc(CNc2ccc(N3CCOCC3)cc2)cc(Br)c1OCC do in these assays?
GAA glycogen: -2%; aGlu spleen mod: -3%; GLA inh pH 4.5: -8; N370S GC: -7%; GAA inh: -6%; aGal spleen mod: -8%

What do the screens show for `C/C(=C\C(=O)c1ccc(C)o1)Nc1ccc2c(c1)OCO2`?
GAA glycogen: 28µM*; aGlu spleen mod: -3%; GLA inh pH 4.5: -5; N370S GC: 17%; GAA inh: 3%; aGal spleen mod: 2%

Results for O=C(C1=C[C@H](c2ccc(C(F)(F)F)cc2)C[C@H](OCc2ccc(CO)cc2)O1)N1CCN(Cc2ccc3c(c2)OCO3)CC1 ?
GAA glycogen: -18%; aGlu spleen mod: -8%; GLA inh pH 4.5: -24; N370S GC: -29%; aGal spleen mod: 6%

What do the screens show for `CCOc1ccc(N2CC(C)Cn3c2nc2c3c(=O)n(CC(=O)O)c(=O)n2C)cc1` (stereo unspecified)?
GAA glycogen: 1%[76.3 µM]

What do the screens show for `O=C(CN1CC(=O)Oc2ccccc21)OCC(=O)c1cccc(Br)c1`?
GAA glycogen: 8.8µM*; aGlu spleen mod: -3%; GLA inh pH 4.5: 2; N370S GC: -18%; GAA inh: 5%; aGal spleen mod: 12%

How did COCCCNC(=S)N/N=C/c1ccc(OC)cc1 do in these assays?
GAA glycogen: -26%; aGlu spleen mod: 7%; GLA inh pH 4.5: -4; N370S GC: 5%; GAA inh: 5%; aGal spleen mod: -10%

Results for COc1cc(/C=N\n2nnnc2N)ccc1OCc1ccc(F)cc1 ?
GAA glycogen: 7%; aGlu spleen mod: 2%; GLA inh pH 4.5: 7; N370S GC: 6%[2.35 µM]; GAA inh: inconclusive; aGal spleen mod: 10%

What do the screens show for `Fc1ccccc1-c1nc(NCc2ccco2)c2ccccc2n1`?
GAA glycogen: -15%; aGlu spleen mod: 1%; GLA inh pH 4.5: 0; N370S GC: 11µM*; GAA inh: 4%; aGal spleen mod: -4%

How did O=S(=O)(c1cccs1)N1CN(C2CCCC2)c2nc3ccccc3nc21 do in these assays?
GAA glycogen: 5%; aGlu spleen mod: -3%; GLA inh pH 4.5: -4; N370S GC: 1%; aGal spleen mod: 7%

Results for C(=Nc1ccc(Nc2ccccc2)cc1)c1ccc2ccccc2c1 ?
GAA glycogen: 18µM*; aGlu spleen mod: -3%; GLA inh pH 4.5: -1; N370S GC: -6%; GAA inh: -5%; aGal spleen mod: -9%

Results for C=CCOc1cccc(CNc2ccc3[nH]c(=O)[nH]c3c2)c1 ?
GAA glycogen: 28µM*; aGlu spleen mod: -1%; GLA inh pH 4.5: -4; N370S GC: -13%; GAA inh: -2%; aGal spleen mod: -8%

Results for Oc1ccccc1/C=N/Nc1cccc2cccnc12 ?
GAA glycogen: 7.9µM*; aGlu spleen mod: -12%; GLA inh pH 4.5: 5; N370S GC: -13%; GAA inh: -11%; aGal spleen mod: -10%

How did CCOC(=O)Nc1ccc2c(c1)N(C(=O)CN(CC)CC)c1ccccc1CC2 do in these assays?
GAA glycogen: 8.9µM*; N370S GC: -18%

What do the screens show for `Cc1cc(=O)oc2c(N)c(O)ccc12`?
GAA glycogen: 10µM*; aGlu spleen mod: 6%; GLA inh pH 4.5: -1; N370S GC: -11%; GAA inh: -1%; aGal spleen mod: -24%

What do the screens show for `COc1ccc(-n2c(=O)c(-c3cc(F)cc(F)c3)nc3cnc(N4CCOCC4)nc32)cc1`?
aGlu spleen mod: -6%; N370S GC: 4%; aGal spleen mod: 2%
